Results reported in PubChem BioAssay.
Calls of active or inactive are those of the source.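 The calls were made as follows, unless noted: active = fluorescence slope higher than the sample average by over 3 SD (cut at about -0.22 in these data, passing the limit was not always enough); inactive = the rest.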

Assays:
[1] = inhibitors of TNFa-induced NFkB p65 translocation, primary screen, imaging, HUVEC, MLSMR starter and 10KST1 sets (AID 438;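 active = inhibition above 20% together with a positive visual image hit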;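 also: compound added about 3h40 before a 20 min TNFalpha stimulation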;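 as to inhibition: signal is the nuclear over cytoplasmic p65 intensity ratio per well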); conditions: HUVEC TNFa-induced p65 nuclear translocation; cell count: measured here: nuclei count (cytotoxicity indicator), at 2.08 µM; inhibition: at 2 µM, stronger effect = higher value, 0% TNFa-plus-vehicle, 100% no-TNFa wells
[2] = inhibitors of mutant huntingtin aggregation, primary screen, imaging, exon1htt(103Q)mCFP cells, high-content imaging (AID 483;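 active = visual image review flags a hit and inhibition of aggregation exceeds 20%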;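 also: compound exposure lasted 3 days before fixation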;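 as to nuclei count: percent of the per-plate median nuclei count of sample wells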); conditions: exon1htt(103Q)mCFP cell line, aggregate imaging, at 2 µM; inhibition of aggregation: stronger effect = higher value; nuclei count: measured here: cell count, toxicity
[3] = inhibitors of E-selectin induction by TNFa, primary screen, imaging, HUVEC, immunofluorescence, MLSMR starter and 10KST1 sets (AID 487;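 active = visually confirmed hit in the image check and inhibition above 20%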;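 as to inhibition: signal is fraction of cell area covered by stained E-selectin grains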;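 as to nuclei count: 100% = median nuclei count of all wells on the same plate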); conditions: HUVEC TNFalpha-induced E-selectin immunofluorescence imaging, at 2 µM; inhibition: stronger effect = higher value; nuclei count: measured here: cell number, toxicity
[4] = biological target: Voltage-gated potassium channel subunit beta-2 (Rattus norvegicus) (UniProt P62483); assay: KvBeta enzyme negative modulators, primary screen, biochemical, NADPH fluorescence (AID 622); conditions: recombinant KvBeta, 4-cyanobenzaldehyde reduction, at 10 µM, stronger effect = higher value;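 also: slope of raw intensity against log time taken from 70 to 1610 s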
Chain of Voltage-gated potassium channel subunit beta-2 (Rattus norvegicus) (P62483 whole entry, looked up): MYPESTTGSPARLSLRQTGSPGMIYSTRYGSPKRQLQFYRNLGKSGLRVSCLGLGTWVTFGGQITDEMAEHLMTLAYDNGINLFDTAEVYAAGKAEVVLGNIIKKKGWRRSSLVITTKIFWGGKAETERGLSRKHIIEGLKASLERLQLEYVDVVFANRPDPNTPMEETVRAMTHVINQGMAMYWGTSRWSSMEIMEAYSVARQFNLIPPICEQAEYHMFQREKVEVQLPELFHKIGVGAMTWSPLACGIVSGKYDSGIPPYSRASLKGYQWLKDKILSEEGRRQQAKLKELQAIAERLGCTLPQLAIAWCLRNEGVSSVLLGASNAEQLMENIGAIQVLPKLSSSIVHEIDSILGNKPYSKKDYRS

[5] = biological target: Voltage-gated potassium channel subunit beta-2 (Rattus norvegicus) (UniProt P62483); assay: KvBeta positive modulators, primary screen, biochemical, NADPH fluorescence (AID 623;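 active = NADPH fluorescence slope more negative than the mean of all samples by about 3 SD, 99.7% confidence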;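 also: fluorescence intensity change per second fitted from 20 to 320 s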); conditions: Recombinant KvBeta, NADPH fluorescence decrease slope, 10 min; at 10 µM; stronger effect = lower value
[6] = biological target: Alpha-2C adrenergic receptor (Homo sapiens) (UniProt P18825); assay: modulators of alpha2C/GIRK thallium flux, primary screen, cell-based, HEK293 alpha2C/GIRK1/2 (AID 624;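 active = fluorescence slope after compound addition differing from the mean of all screened samples at 99.7% confidence, in either direction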;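 also: slope of fluorescence ratio to pre-addition baseline per second over 15 to 24 s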); conditions: thallium flux BTC fluorescence, at 10 µM, actives lie on both sides
Chain of Alpha-2C adrenergic receptor (Homo sapiens) (P18825 whole entry, looked up): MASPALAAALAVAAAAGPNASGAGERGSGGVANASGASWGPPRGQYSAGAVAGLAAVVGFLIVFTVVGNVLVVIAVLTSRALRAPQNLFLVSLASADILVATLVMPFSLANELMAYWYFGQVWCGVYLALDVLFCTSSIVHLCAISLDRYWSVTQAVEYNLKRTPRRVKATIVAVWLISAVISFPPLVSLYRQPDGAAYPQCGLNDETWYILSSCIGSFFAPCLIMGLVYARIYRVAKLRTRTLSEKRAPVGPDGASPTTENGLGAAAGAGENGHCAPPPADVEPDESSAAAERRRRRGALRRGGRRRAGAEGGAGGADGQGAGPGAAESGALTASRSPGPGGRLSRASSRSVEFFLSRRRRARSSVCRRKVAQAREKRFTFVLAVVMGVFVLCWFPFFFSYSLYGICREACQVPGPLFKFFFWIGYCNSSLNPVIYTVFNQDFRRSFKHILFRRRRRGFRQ

[7] = inhibitors of Sendai virus-induced IRF3 signaling, primary screen, TLR/RLR signaling modifier project, cell-based, Sendai virus stimulus, luciferase, 10K MLSCN set (AID 602276;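 active = inhibition at or above 50% at 10 µM; inactive = inhibition below 50%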;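 also: firefly luciferase from ISG56 promoter only with Renilla not read in this screen; 0% = Sendai virus plus DMSO and 100% = medium plus DMSO without virus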); conditions: HEK293 RL24 IRF3 luciferase reporter, at 10 µM, stronger effect = higher value
[8] = inhibitors of poly I:C-induced TLR3 signaling, primary screen, cell-based, poly I:C stimulus, luciferase, 10K MLSCN set (AID 602277;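 active = inhibition of the reporter signal at or above 50%; inactive = inhibition below 50%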); conditions: HEK293-TLR3 RL24 IRF3 luciferase reporter, at 10 µM, stronger effect = higher value

Structure (SMILES)	cell count [1]	inhibition [1]	inhibition of aggregation [2]	nuclei count [2] [%]	inhibition [3]	nuclei count [3] [%]	fluorescence slope [4]	NADPH fluorescence slope [5]	slope [6]	inhibition [7]	inhibition [8]
CCCOc1ccccc1NC(=O)c1c(-c2ccccc2)noc1C	800	4.6% (inactive)	8.8% (inactive)	111	-43.4% (inactive)	112	-0.584 (inactive)	-1.4e-05 (inactive)	0.00575 (inactive)	10.6% (inactive)	25.8% (inactive)
N#Cc1c(NC(=O)c2ccc(Br)o2)n(-c2ccccc2)c2nc3ccccc3nc12	275	-1.4% (inactive)	14.7% (inactive)	97.4	-63.2% (inactive)	104	-0.502 (inactive)	-2e-05 (inactive)	0.0121 (active)	19.9% (inactive)	18.8% (inactive)
CCOC(=O)N1CCN(S(=O)(=O)c2ccc(OCC)c(C)c2)CC1	604	-11.1% (inactive)	-7.7% (inactive)	106	8.2% (inactive)	102	-0.625 (inactive)	-3.8e-06 (inactive)	0.00615 (inactive)	0.885% (inactive)	11.9% (inactive)
S=c1[nH]nc(-c2ccco2)n1-c1cccc2ccccc12	390	1.5% (inactive)	-1.8% (inactive)	111	-181% (inactive)	104	-0.526 (inactive)	3.2e-05 (inactive)	0.00555 (inactive)	-23.7% (inactive)	-8.5% (inactive)
O=S(=O)(c1cc(Cl)ccc1Br)N1CCOCC1	450	10.6% (inactive)	-0.6% (inactive)	90.7	-192% (inactive)	133	-0.431 (inactive)	-7.3e-05 (inactive)	0.00323 (inactive)	6.91% (inactive)	35.8% (inactive)
CC(C)c1ccc(-c2nc(N3CCOCC3)[nH]c(=O)c2C#N)cc1	321	-8.9% (inactive)	-12% (inactive)	95.4	-32.8% (inactive)	114	-0.405 (inactive)	-2e-05 (inactive)	0.00599 (inactive)	13.1% (inactive)	13.1% (inactive)
CCC(Sc1nc2sc(C(=O)OC)c(C)c2c(=O)n1N)C(=O)NCC1CCCO1 (stereo not drawn)	477	7.5% (inactive)	-2.8% (inactive)	117	12% (inactive)	98.2	-0.592 (inactive)	-6.1e-05 (inactive)	0.00714 (inactive)	7.5% (inactive)	11.6% (inactive)
CCn1c(=N)n(CC(O)c2ccco2)c2ccccc21 (stereo not drawn)	321	-8.1% (inactive)	-20.7% (inactive)	87.8	-33% (inactive)	110	-0.358 (inactive)	-5.8e-05 (inactive)	0.00623 (inactive)	10.3% (inactive)	24.1% (inactive)
CCOC(=O)Cc1nnc(NC(=O)c2ccccc2OCC)s1	583	12.6% (inactive)	5.3% (inactive)	102	-43.9% (inactive)	123	-0.448 (inactive)	-0.000111 (inactive)	0.005 (inactive)	4.48% (inactive)	4.72% (inactive)
Cc1ccccc1NC(=O)C1CC(=O)N(c2ccccc2F)C1 (stereo not drawn)	238	-0.6% (inactive)	30.3% (inactive)	77	-56.9% (inactive)	97.7	-0.462 (inactive)	-3.8e-05 (inactive)	0.00686 (inactive)	0.893% (inactive)	28.8% (inactive)
O=C(Nc1ccc(-c2noc(-c3cccs3)n2)cc1)c1cccnc1	595	8.2% (inactive)	28% (inactive)	115	-49.2% (inactive)	95.8	-0.474 (inactive)	2.2e-05 (inactive)	0.00649 (inactive)	-67.5% (inactive)	-122% (inactive)
O=C(Nc1ccccc1C(=O)N1CCN(c2ccccc2)CC1)c1ccco1	300	-5.1% (inactive)	6.3% (inactive)	98.2	-73.2% (inactive)	111	-0.605 (inactive)	-2.1e-05 (inactive)	0.00253 (inactive)	0.26% (inactive)	-6.86% (inactive)
COc1ccccc1C(=O)N1CCN(C(=O)c2ccncc2)CC1	252	7.8% (inactive)	-2.8% (inactive)	92.4	12.3% (inactive)	76.2	-0.515 (inactive)	-1.9e-05 (inactive)	0.00571 (inactive)	8.46% (inactive)	6.89% (inactive)
CC(=O)N1CCN(C(C)=O)C1c1ccccc1	464	6% (inactive)	-9.6% (inactive)	106	-231% (inactive)	133	-0.376 (inactive)	5.2e-06 (inactive)	0.00709 (inactive)	-22% (inactive)	-25.1% (inactive)
CCOCCCNC(=O)C1CCN(S(=O)(=O)N(CC(C)C)CC(C)C)CC1	689	-5.1% (inactive)	17.3% (inactive)	79.1	-91.6% (inactive)	100	-0.503 (inactive)	-5.5e-05 (inactive)	0.00467 (inactive)	16.6% (inactive)	19.9% (inactive)
CC(=NCC1CCNCC1)C1=C(O)CC(C)(C)CC1=O	663	-11% (inactive)	-14.1% (inactive)	113	12.1% (inactive)	132	-0.499 (inactive)	4e-06 (inactive)	0.00593 (inactive)	4.83% (inactive)	23.6% (inactive)
N/C(=N/O)c1nc(N2CCCCC2)nc(N2CCCCC2)n1	640	-16.2% (inactive)	-135% (inactive)	53.7	-50.5% (inactive)	81.9	-0.498 (inactive)	8.9e-06 (inactive)	0.00632 (inactive)	8.03% (inactive)	24.6% (inactive)
Cc1ccc(NC(=O)c2ccccc2O)cc1	631	12.1% (inactive)	8% (inactive)	91.3	-203% (inactive)	119	-0.602 (inactive)	-5.6e-05 (inactive)	0.00651 (inactive)	-61.1% (inactive)	-73.1% (inactive)
Cc1ccc(OCCN2CCN(C(=O)CCC(=O)Nc3nnc(C)s3)CC2)cc1	349	-4.3% (inactive)	-14.8% (inactive)	100	-18.9% (inactive)	100	-0.318 (inactive)	-6.3e-05 (inactive)	0.00527 (inactive)	9.9% (inactive)	19.2% (inactive)
O=C(Cn1nnc2ccccc2c1=O)NC1CCCc2ccccc21 (stereo not drawn)	485	-2.9% (inactive)	-0.1% (inactive)	108	10.6% (inactive)	92.5	-0.486 (inactive)	-1.6e-05 (inactive)	0.00524 (inactive)	17% (inactive)	25% (inactive)
CCN(CC)c1ccc(NC(=O)CN2C(=O)CC(C)(C)S(=O)(=O)c3ccccc32)c(C)c1	879	5.8% (inactive)	30.2% (inactive)	60.8	-63.3% (inactive)	125	-0.465 (inactive)	-2.5e-05 (inactive)	0.00659 (inactive)	10.9% (inactive)	-2.32% (inactive)
O=C(CCN1C(=O)C2C3C=CC(C3)C2C1=O)NCCc1ccccc1Cl (stereo not drawn)	408	10.7% (inactive)	-1.6% (inactive)	103	-111% (inactive)	99.4	-0.498 (inactive)	-2.1e-05 (inactive)	0.00634 (inactive)	-11.5% (inactive)	-13.2% (inactive)
Cc1[nH]c2ccccc2c1Cc1nnc(SCC(=O)NCc2ccco2)o1	428	-7.7% (inactive)	12.9% (inactive)	83.4	-24.9% (inactive)	87	-0.436 (inactive)	1.9e-05 (inactive)	0.0061 (inactive)	-11.7% (inactive)	-28.3% (inactive)
C/C(N)=C(/C#N)C(=O)COC(=O)c1cc(C)n(-c2ccc(F)cc2)c1C	717	10.2% (inactive)	2.4% (inactive)	116	-93.8% (inactive)	146	-0.487 (inactive)	1.6e-05 (inactive)	0.00428 (inactive)	15.2% (inactive)	-211% (inactive)
COCCCNC(=O)Cn1cc2c(n1)CCC(C)C2 (stereo not drawn)	767	-6.1% (inactive)	-6% (inactive)	104	-27.6% (inactive)	121	-0.652 (inactive)	2.7e-06 (inactive)	0.00615 (inactive)	4.22% (inactive)	12.1% (inactive)
Cn1c(=O)c2c(nc3sccn32)n(C)c1=O	463	12.5% (inactive)	5.1% (inactive)	100	29.8% (inactive)	108	-0.455 (inactive)	7.5e-05 (inactive)	0.00599 (inactive)	9.58% (inactive)	23.1% (inactive)
CSCCC(NC(=O)c1occc1C)C(=O)O (stereo not drawn)	361	4% (inactive)	-17.4% (inactive)	108	-91.1% (inactive)	149	-0.351 (inactive)	-6.3e-05 (inactive)	0.00359 (inactive)	7.31% (inactive)	21.8% (inactive)
COc1ccc(C(=O)CN2C3=NCCCN3c3ccccc32)cc1OC	335	-3.1% (inactive)	-14.2% (inactive)	76.5	22.7% (inactive)	93.6	-0.475 (inactive)	-4.1e-05 (inactive)	0.00312 (inactive)	10.4% (inactive)	28.8% (inactive)
